± gives the standard deviation of the averaged measurements.

In this test the test system is MDAMB468. Description: cell proliferation (confluence) relative to DMSO control; higher = less growth inhibition. The note with it: 5 uM; 6 d. Here is the method: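 Epigenetic chemical probe screen: 15 TNBC cell lines, 500 cells per well in 384-well plates, treated with 5 uM of each of 36 SGC probes for 6 d. Confluency was imaged by IncuCyte ZOOM and normalised to DMSO control wells. Four replicate wells per compound.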
Take `CCOC(=O)CCNc1cc(N2CCc3ccccc3CC2)nc(-c2ccccn2)n1`: the cell proliferation was found to be 9.55 ± 1.9%.
With `O=C(/C=C/N1C[C@H]2C[C@@H]1CN2c1ccccn1)c1ccccc1O`, the cell proliferation is 75.6 ± 6.1%.
`CC(C)Oc1ccc(-c2c[nH]cc2CN(C)CCO)cc1`: the cell proliferation was 37 ± 7.3%.
Consider `COc1cc(C#N)ccc1S(=O)(=O)Nc1ccc2c(c1)cc(C)c(=O)n2C`, for which the cell proliferation worked out at 40.4 ± 6.3%.
Take `Clc1cc2c(NC3CCCC3)nnc(-c3ccncc3)c2cc1Cl`: the cell proliferation came out at 56.9 ± 7.9%.
For `CCOC(=O)CCNc1cc(N2CCc3ccccc3CC2)nc(-c2cccnc2)n1` the value was 71.9 ± 10%.
`CNCCN1CCC(OCc2ccccc2)CC1` displayed a cell proliferation of 37.4 ± 6.8%.
For `COc1cc2c(cc1OCCCN1CCCC1)N=C(N)C21CCC1` the value was 71.6 ± 11%; for `CCCc1cc(C)n(C)c(=O)c1CN(C)C(=O)c1cc(-c2ccc(N3CCN(C(C)C)CC3)nc2)cc2c1cnn2C(C)C`, 70.4 ± 6.3%; for `CCn1cc(-c2cccc(C(F)(F)F)c2)c2sc(C(=N)NC3CCS(=O)(=O)CC3)cc2c1=O`, 29.1 ± 4.8%.
For `COc1ccc(CCc2nc3cc(-c4c(C)noc4C)ccc3n2C[C@H](C)N2CCOCC2)cc1Cl` the value was 32.8 ± 4%; for `O=C(NCC(=O)N1CCCC1)Nc1ccc2cnccc2c1`, 40.6 ± 15%.
For `CCN(C(=O)CO)[C@H]1CN(/C(=N\C#N)Nc2cccc(OC(F)F)c2)N=C1c1ccc(Cl)c(Cl)c1` the value was 55.2 ± 6%; for `Cc1cc(=O)n(C)c2cc(N3C(=O)CC[C@H](NS(=O)(=O)CC(C)C)[C@H]3c3ccc(Cl)cc3)ccc12`, 59.3 ± 2.4%; for `O=C(c1ccc(C(=O)N2CCC(N3CCCC3)CC2)c(Nc2ccccc2)c1)N1CCC(N2CCCC2)CC1`, 74.9 ± 8.6%.
As to `COc1cc(-c2cn(C)c(=O)c3cnccc23)c(OC)cc1CN(C)C`, the cell proliferation is 53.6 ± 13%.
Consider `CC(C)Oc1ccc(-c2c[nH]cc2CN(C)CCN)cc1`, for which the cell proliferation amounted to 19.3 ± 5.7%.
In turn, `COc1cc2c(NC3CCN(C(C)C)CC3)nc(C3CCCCC3)nc2cc1OCCCN1CCCC1` came in with a cell proliferation of 67.2 ± 8%.
For `COc1ccccc1C(=O)Nc1cc2c(cc1N1CCCC1)n(C)c(=O)n2C` the value was 39.3 ± 3.8%; for `CCC(=O)N1CCOc2c(cc(-c3ccc(OC)c(OC)c3)cc2OC[C@H]2CCCN(C)C2)C1`, 37.1 ± 9%; for `CCCc1cc(C)[nH]c(=O)c1CNC(=O)c1cc(-c2ccc(N3CCN(C(C)C)CC3)nc2)cc2c1cnn2C(C)C`, 13.3 ± 14%.
For `Cc1nnc2c3ccccc3c(N[C@@H](C)[C@H](c3ccccc3)N(C)C)nn12` [L-moses] the value was 41 ± 3.8%; for `CN(C)[C@H]1CN(C2CCc3cccc(F)c32)C[C@@H]1c1ccc(N2CCN(S(C)(=O)=O)CC2)cc1` (some centres not stated), 62.7 ± 4.4%; for `Cn1cc(CCn2cnc(-c3cnn(C)c3)c2-c2ccc(C#N)cc2)cn1`, 55.5 ± 13%.
Regarding `O=C(NC[C@H](O)CN1CCc2ccccc2C1)c1ccnc(NC2CCC2)c1`, the cell proliferation was 32 ± 1.8%.
Take `CCCOc1ccn2c(C(C)=O)cc(-c3ccccc3S(C)(=O)=O)c2c1`: the cell proliferation came to 66 ± 5.1%.
Take `CC[C@H](C)n1cc(C)c2c(C(=O)NCc3c(C)cc(C)[nH]c3=O)cc(-c3ccc(N4CCNCC4)nc3)cc21`: the cell proliferation stood at 15.4 ± 9%.
Compound `COc1ccccc1S(=O)(=O)Nc1ccc2c(c1)CN(C)C(=O)N2` yielded a cell proliferation of 23.2 ± 2.7%.
For `COc1c(C)cc(NC(=O)c2nn(Cc3ccc(F)cc3)c3c2CN(C(=O)c2ccc[nH]2)C[C@]3(C)C(N)=O)cc1C` the value was 35.5 ± 4.7%.
For `CCCc1cc(C)[nH]c(=O)c1CNC(=O)c1cc(-c2ccnc(N3CCN(C)CC3)c2)cc2c1cnn2C(C)C` the value was 67.7 ± 12%.
`O=C([C@@H](Cc1cccc(C(F)(F)F)c1)NS(=O)(=O)c1cc(F)c2c(c1)CCNC2)N1CCCC1` showed a cell proliferation of 50.5 ± 25%.
For `CC(C)N(CCCNC(=O)Nc1ccc(C(C)(C)C)cc1)C[C@H]1O[C@@H](n2cc(Br)c3c(N)ncnc32)[C@H](O)[C@@H]1O` the value was 54.2 ± 14%.

(Values after the supplement of paper PMC9337992.)
